Laboratory results: PubChem BioAssay AID1930 (Vanderbilt High Throughput Screening Facility, 2009)
Calls of active or inactive are those of the source. The rule behind the calls is not given here.

biological target: Muscarinic acetylcholine receptor M2 (Homo sapiens) (UniProt P08172); test: ACh potency shift at human M2 – cell-based, Gqi5 chimera, calcium, selectivity assay for M4 PAM project (AID 1930); conditions: hM2/Gqi5 cells, ACh calcium response fold-shift; series mostly up to 10 µM
Sequence (P08172 whole entry, looked up): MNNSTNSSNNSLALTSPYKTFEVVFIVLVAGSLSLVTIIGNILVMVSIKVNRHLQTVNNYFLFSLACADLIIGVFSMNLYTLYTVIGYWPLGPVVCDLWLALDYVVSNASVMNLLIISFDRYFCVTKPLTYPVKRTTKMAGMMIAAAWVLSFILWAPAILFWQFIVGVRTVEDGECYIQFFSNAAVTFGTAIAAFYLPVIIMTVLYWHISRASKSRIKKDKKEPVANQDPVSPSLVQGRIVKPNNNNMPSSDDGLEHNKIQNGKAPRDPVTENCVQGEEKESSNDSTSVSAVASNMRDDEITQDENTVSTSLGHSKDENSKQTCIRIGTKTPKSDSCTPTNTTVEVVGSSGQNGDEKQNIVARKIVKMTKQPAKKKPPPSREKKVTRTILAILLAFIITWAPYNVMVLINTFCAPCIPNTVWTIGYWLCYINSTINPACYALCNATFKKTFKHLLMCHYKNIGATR

outcome, inactive:
Cc1cc(OCc2ccncc2)nc2sc(C(=O)NCc3cc(F)ccc3F)c(N)c12
Cc1cc(OCCN2CCOCC2)nc2sc(C(=O)NC(C)(C)C)c(N)c12
COc1ccc(CNC(=O)c2sc3nc(OCc4ccncc4)cc(C)c3c2N)cc1
Cc1cc(OCc2ccncc2)nc2sc(C(=O)NCc3cccc(F)c3F)c(N)c12
